The text below walks through data of ChEMBL document CHEMBL3988442, “University of Dundee, Small-Polar-MMV Screening Library” (2021).

Out of some 69,000 compounds screened, about 10 (0.01%) showed an effect of 50% or more. Shown is part of a subset that was picked to be rich in strong results.

The target of the test is ClpP1P2 (Mycobacterium tuberculosis (strain ATCC 25618 / H37Rv)) (UniProt P9WPC5+P9WPC3). The test is described as follows: in vitro assay to detect presence of AMC directly proportional to the activity of ClpP1P2. GHDDI collaboration. The test is classed as functional. Also on record: scale not given: direction of the effect not stated beside the values. As to conditions: 50 µM.
As for `CC(=O)N1CC[C@H]2CC(=O)N(C3CCCCC3)CC[C@H]2C1`, the Percent Effect is -8.93%.
For `COCCN1CC[C@@H]2CN(Cc3nccn3C)C[C@@H]2C1` the value was 3.59%; for `Cc1cnc(N2C[C@H]3CCN(CC4CC4)C[C@H]3C2)nc1`, -8.8%.
As for `c1cc(CN2CCO[C@@H]3CNC[C@@H]32)co1`, the Percent Effect was -6.86%.
In the case of `CN(C)CCN1CCO[C@H]2CN(Cc3ccccn3)C[C@H]21` it was 1.87%; in that of `CC(=O)N1CCC(c2cncc(N3CCCCCC3)n2)CC1`, -8.81%; in that of `O=C(Nc1ccccc1)[C@H]1CN2CC[C@H]1C[C@@H]2Cn1cc(CCO)nn1`, -1.69%.
On to `C[C@@H]1C(=O)NC[C@H]2CN(CCc3ccccc3)C[C@H]21`, for which the Percent Effect is 11.1%.
As for `Cc1cc(CN2C[C@@H]3CCCO[C@@H]3[C@H](Nc3ccccn3)C2)no1`, the Percent Effect amounted to -4.49%.
For `Cc1ccc(CN2CCO[C@@H]3C[C@@H](C(=O)NC(C)C)C[C@H]32)o1` the value was -8.36%; for `Cc1ccccc1CN1C[C@@H](C(=O)N2CCCCO2)C[C@H]2OCC[C@H]21`, -6.2%.
On to `CN(C)C(=O)CO[C@H]1CN(Cc2ccoc2)[C@@H]2COC[C@H]12`, for which the Percent Effect was -6.93%.
In the case of `Cn1ccnc1C(=O)NC[C@H]1OC[C@@H]2CCN(S(C)(=O)=O)C[C@@H]21` it was 12.7%; in that of `Cn1cc(CN2CC[C@@H]3[C@@H](CCC(=O)N3CCc3ccccc3)C2)cn1`, -11.2%.
In the case of `CCOCC1C[C@@H]2OCCN(C(=O)c3ccc[nH]3)[C@H]2C1` (some centres undefined), the Percent Effect was -16.1%.
In the case of `CN(C)S(=O)(=O)N1C[C@@H](OCc2ccccn2)[C@H]2OCCC[C@H]21` it was 14.2%; in that of `NS(=O)(=O)N1CCc2ccc(NC(=O)CC(F)(F)F)cc21`, -1.98%.
In the case of `O=C(O)[C@@]12CN(c3cnccn3)C[C@@H]1CN(C1CCOCC1)C2`, the Percent Effect is -12.3%.
As for `Cc1ccc([C@]2(O)CC[C@H]3CN(Cc4ccncc4)C[C@H]32)nc1`, the Percent Effect came to 23.9%.
Take `Cc1nc(COC[C@@]23CCC[C@@H]2CN(Cc2cnn(C)c2)C3)cs1`: the Percent Effect came out at 2.95%.
For `Cn1cc(CN2CC[C@@H]3O[C@H](C(=O)N4CCOCC4)C[C@@H]32)cn1` the value was -11.6%; for `Cc1noc([C@@H]2C[C@H]3CN(Cc4ccc5c(c4)OCO5)C[C@H]3O2)n1`, 2.95%; for `CC1=N[C@@]2(CC[C@@H]3CN(CC4CC4)C[C@@H]32)C(=O)N1CC1CC1`, -5.13%.
As to `Cn1cc(N2CC[C@@H]3CN(Cc4ccncc4)C[C@H]3C2=O)cn1`, the Percent Effect was 6.53%.
In the case of `COc1cc(CN2CCCCCC2c2cccs2)cc(OC)c1OC` (centres undefined) it was 1.65%; in that of `CCSCCNC(=O)c1ccc(S(=O)(=O)N2C[C@@H]3C[C@H]2CN3)cc1`, 9.91%; in that of `COCCN1C[C@@H]2[C@@H](OC)CCN(S(=O)(=O)c3cccnc3)[C@@H]2C1`, -10.6%.
As for `Cc1ccc(CN2C[C@@H]3CCN(Cc4ccncc4)C(=O)[C@H]3C2)s1`, the Percent Effect was found to be 54%.
In the case of `O=C(NCCc1cccs1)[C@]12COC[C@H]1CN(Cc1ccccn1)C2` it was 21.1%.
For `CC(C)(C)c1ccc(CN2C[C@H]3C[C@H](O)C[C@H]3C2)c(OCC(N)=O)c1` the value was 2.62%; for `Cc1cnc(N2C[C@H]3CCCC(N(C)Cc4ccccn4)[C@H]3C2)nc1` (some centres undefined), 6.27%; for `C[C@H]1C[C@H]2CN(C(=O)CCOc3ccccc3)CC[C@H]2O1`, 5.83%.
In the case of `O=C(NCc1ccccn1)[C@H]1COC[C@H]2CN(CC3CC3)C[C@H]21` it was 7.53%; in that of `COc1ccc(CN2C[C@H]3C[C@H](C(=O)Nc4cccnc4)[C@@H](C2)O3)cc1`, 7.77%.
As for `NCC1Cc2cc(Oc3cc(F)c(CN4CCCC4)c(F)c3)ccc2O1` (centres undefined), the Percent Effect worked out at 72.6%.
Regarding `COc1cc2c(cc1-c1nc3c(cnn3C(C)C(C)C)[nH]1)OCO2` (centres undefined), the Percent Effect is -3.85%.
In the case of `Cc1cccc(CN2C(=O)CC[C@H]3[C@@H]2CCN3CC(=O)N(C)C)n1` it was 2.64%; in that of `Cc1cccc(CN2CCCC[C@H]3CN(c4ncccn4)C[C@H]32)c1`, 3.15%; in that of `Cc1nc(-c2ccc(CC(=O)N3CCNC(=O)C3)cc2)cs1`, -0.00295%.
For `CNC(=O)[C@H]1C[C@@H]2CN(C(=O)c3ccsc3)C[C@@H]2N1S(C)(=O)=O` the value was -13.7%.
In the case of `CN(C)S(=O)(=O)N1C[C@@H]2CC[C@H](C1)N(Cc1ccc3c(c1)OCCO3)C2` it was -5.61%; in that of `O=C(NC[C@]12COC[C@H]1CN(Cc1nccs1)C2)c1cscn1`, 2.68%; in that of `O=C([C@H]1COC[C@H]2CN(Cc3ccco3)C[C@H]21)N1CCCO1`, 3.57%.
For `O=C(Nc1ccccc1-c1ccccc1)N1C[C@@H]2CNC[C@]2(C(=O)O)C1`, the Percent Effect was 4.15%.
In the case of `Cc1nc(-c2ccc(CC(=O)N3CCN(C(=O)C(C)C)CC3)cc2)cs1` it was 88.4%; in that of `Fc1cnc(N2CCO[C@H]3CN(CC4CCOC4)C[C@H]32)nc1` (some centres undefined), -12.3%; in that of `CCN1CCO[C@@H]2CN(S(=O)(=O)c3cccs3)CC[C@@H]2C1`, 1.3%.
In the case of `O=C(NC1CCC1)[C@@H]1C[C@@H]2CCN(Cc3cccs3)C[C@@H]2O1` it was -6.23%.
As to `C[C@H]1C[C@H]2CN(C(=O)c3cccc4c3OCCO4)CC[C@H]2O1`, the Percent Effect was -0.751%.
In the case of `COc1cccc(CN2CCCCCC2c2cccs2)c1O` (centres undefined) it was -21.7%.
For `Cc1cnc(N2C[C@@H]3[C@@H](C(=O)NC(C)C)CCS(=O)(=O)[C@@H]3C2)nc1` the value was 8.69%.
In the case of `O=C(c1ccoc1)N1CC[C@@H]2O[C@@H](COCCN3CCCC3)CC[C@@H]21` it was 8.08%; in that of `N#Cc1ccccc1CN1C[C@@H]2CC[C@H](C1)N(CC1CC1)C2=O`, -3.85%; in that of `O=C(NC[C@H]1C[C@@H]2CCN1C[C@@H]2CN1CCCCC1)c1ccco1`, -12.3%.
On to `COCCN1C[C@H]2CC[C@@H]1CN(C(=O)c1ccc(Cl)cc1)C2`, for which the Percent Effect came to 2.81%.
For `Cc1nc2cc(C3CCN(Cc4cccc(F)c4F)C3)nn2c(O)c1C` (centres undefined) the value was 4.6%.
In the case of `CC(C)NC(=O)N1CCC2(CC1)CC[C@@]1(C(=O)N(C)C)CN(C)C[C@@H]21` it was -5.9%; in that of `CO[C@H]1CN(Cc2ccc(C)o2)[C@@H]2CCCO[C@H]12`, -4%.
For the compound `O=C(CCc1ccccc1)N1C[C@H]2CCN[C@H]2C1`, the Percent Effect was found to be 0.746%.
`CC(C)N1C[C@@H]2CN(C(=O)NCc3ccccc3)CCC[C@]2(C(=O)O)C1`: the Percent Effect is -0.327%.
In the case of `O=C1CC[C@H]2[C@H](CCN2C(=O)C2CCOC2)N1Cc1ccncc1` (some centres undefined) it was 0.241%; in that of `O=C(c1cccnc1)N1C[C@@H]2OCCN(CCN3CCCC3)[C@@H]2C1`, 4.78%; in that of `NS(=O)(=O)N1CCc2ccc(NC(=O)Cc3ccc(F)cc3)cc21`, 70.3%.
With `COCCNC(=O)[C@H]1C[C@@H]2CCN(c3ccncn3)C[C@H]2O1`, the Percent Effect is -14.9%.
In the case of `CN1C[C@H]2C[C@H](C(=O)Nc3cccnc3)[C@@H](C1)O2` it was -5.71%.
In the case of `N#Cc1cccc(CN2CC[C@@H]3[C@@H]2CC(=O)N3CCN2CCCC2)c1` it was -6.88%.
For `COc1ncccc1C(=O)N1CC[C@H]2C[C@@H](c3ccncn3)O[C@@H]2C1` the value was -7.36%; for `COc1ccc(-c2ncccc2C(=O)N2C[C@H]3CC[C@@H]2C3)cn1`, -2.59%.
On to `Cc1cccc(CN2CC[C@H]3C[C@H](C)O[C@@H]3C2)n1`, for which the Percent Effect was -3.13%.
Take `C[C@H]1C[C@H]2CN(C(=O)CCc3ccccc3)CC[C@H]2O1`: the Percent Effect was -7.99%.
As for `COc1ncccc1CN1C[C@@H]2COC[C@]2(COCC2CC2)C1`, the Percent Effect was -9.86%.
For `Cc1ccnn1CCC(=O)N1C[C@H]2CC[C@@H]1CN(CC(=O)N(C)C)C2` the value was 10.3%; for `CCN1CC[C@@]2(C(=O)N(C)C)CCN(S(=O)(=O)c3ccccc3)CC[C@@H]12`, -6.35%.
Turning to `Cc1noc([C@@]23CCO[C@@H]2CCN(C(=O)c2c(C)noc2C)C3)n1`, the Percent Effect was determined as -20.2%.
With `O=C(c1ccncc1)N1C[C@@H]2OCCN(CCN3CCCC3)[C@@H]2C1`, the Percent Effect was -8.83%.
Regarding `CN(C[C@H]1CN2CC[C@H]1C[C@@H]2CNC(=O)c1ccco1)c1ccccc1`, the Percent Effect is 3.33%.
In the case of `COCCN1C[C@H]2CN(C(=O)NC(C)C)CCN2C1=O`, the Percent Effect was -7.02%.
`CCN(CC)Cc1cc(C(=O)N2CC[C@@]3(O)CCCC[C@H]3C2)c(C)o1`: the Percent Effect was -7.09%.
For `Cn1ccnc1CN1CCO[C@H]2C(CNC(=O)c3ccco3)CC[C@@H]21` (some centres undefined) the value was 0.912%; for `c1cncc(COCC2CC[C@H]3[C@H]2OCCN3Cc2ccoc2)c1` (some centres undefined), 3.35%; for `Cc1nnc(N2C[C@@H](Oc3ccccn3)[C@H]3OCCC[C@H]32)s1`, 9.54%.
In the case of `Cc1ccc(CN2C[C@H]3CN(CC4CCN(C)CC4)C(=O)[C@H]3C2)s1`, the Percent Effect amounted to -7.79%.
In the case of `Cc1nc(-c2ccc(CC(=O)N3CCN(C(=O)C4CC4)CC3)cc2)cs1`, the Percent Effect stood at 7.62%.
For `CN(C)C(=O)[C@H]1CC[C@@H]2[C@@H](CCN2Cc2ccccn2)O1` the value was -3.56%; for `COCCNC(=O)[C@H]1C[C@@H]2CCN(c3ncccn3)C[C@H]2O1`, -14.4%.
For `Cc1cc2cc(C(=O)N3CCN(CCO)[C@@H]4CS(=O)(=O)C[C@@H]43)ccc2o1` the value was -4.08%; for `CCN(Cc1ccccc1)Cc1nc2c(cnn2C)c(=O)[nH]1`, -16.6%; for `CNC(=O)[C@@]12CCO[C@@H]1CCN(Cc1ccc3c(c1)OCO3)C2`, 14.7%.
Regarding `Cc1cnc(CNC(=O)[C@@H]2CC[C@@H]3[C@@H](CCN3Cc3ccco3)O2)cn1`, the Percent Effect was determined as -0.464%.
For `COc1ccc(N2CCN(C(=O)[C@H]3[C@@H]4CNC[C@@H]43)CC2(C)C)cc1` the value was -7.82%; for `COCCN1C[C@@H]2CN(Cc3cccc(F)c3)CCC[C@]2(C(=O)O)C1`, -13.3%.
As for `Cn1cccc1C(=O)N1CC[C@H]2[C@H](CO[C@H]2CNS(C)(=O)=O)C1`, the Percent Effect was 5.31%.
`CCS(=O)(=O)N1CC[C@@H]2[C@H](COCC3CC3)CN(C)C(=O)[C@@H]2CC1`: the Percent Effect was -4.29%.
For `CCC(=O)N1C[C@@H]2CCN(c3cnccn3)C[C@@H]2C1` the value was 27.9%; for `CCS(=O)(=O)N1CCC[C@]2(C(=O)N(C)C)CN(c3ncccn3)C[C@@H]2C1`, 5.41%; for `Cc1noc(C)c1CN1C[C@H](OCC(=O)N(C)C)[C@H]2OCCC[C@H]21`, -8.82%.
For `O=C(C1=CCCC1)N1C[C@@H]2COC[C@]2(COCC2CC2)C1`, the Percent Effect was -3.2%.
With `Cc1ncsc1CN1CC[C@H]2OCC[C@@]2(C(=O)NCC2CC2)C1`, the Percent Effect was 8.1%.
Take `Cc1ncccc1NC(=O)[C@H]1C[C@@H]2CCN(Cc3ccsc3)C[C@H]2O1`: the Percent Effect is -3.15%.
